Bioassay records deposited in PubChem BioAssay by several laboratories.
14-3-3 Bad PPI: disrupts binding of bovine 14-3-3 zeta to phospho-Bad peptide | inhibition, % at 21.7 µM | AID 781 | P63103 | TR-FRET 14-3-3zeta/Dy647-pBad peptide displacement, 1 h | 220,000 tested, 0.71% active;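 active means inhibition above about 70%, limit read from the data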
Target sequence (P63103 whole entry, looked up): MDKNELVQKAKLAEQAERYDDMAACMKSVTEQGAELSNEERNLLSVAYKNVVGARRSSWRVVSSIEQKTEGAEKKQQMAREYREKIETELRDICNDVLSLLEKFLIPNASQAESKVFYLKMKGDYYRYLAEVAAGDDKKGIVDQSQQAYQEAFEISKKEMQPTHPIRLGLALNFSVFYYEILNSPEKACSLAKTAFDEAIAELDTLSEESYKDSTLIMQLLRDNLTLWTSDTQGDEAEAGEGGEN
Arbovirus anti: blocks arbovirus infection. inhibition, % at 10 µM. 200,000 tested, 0.37% active. arbovirus infection cell-based antiviral screen; in the data active means inhibition above about 30%
Mcl1-Noxa inh: disrupts binding of human Mcl-1 to Noxa peptide | AID 1022 | 220,000 tested, 1.5% active | inhibition, % at 21.7 µM | TR-FRET Mcl-1/Noxa peptide binding, 2 h;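 active means compounds that cut the protein-peptide binding signal by more than 50% relative to plate controls in a single-dose test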;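 further: His-tagged Mcl-1 with rhodamine Noxa BH3 peptide and terbium anti-His antibody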
Target sequence (Q07820 whole entry, looked up): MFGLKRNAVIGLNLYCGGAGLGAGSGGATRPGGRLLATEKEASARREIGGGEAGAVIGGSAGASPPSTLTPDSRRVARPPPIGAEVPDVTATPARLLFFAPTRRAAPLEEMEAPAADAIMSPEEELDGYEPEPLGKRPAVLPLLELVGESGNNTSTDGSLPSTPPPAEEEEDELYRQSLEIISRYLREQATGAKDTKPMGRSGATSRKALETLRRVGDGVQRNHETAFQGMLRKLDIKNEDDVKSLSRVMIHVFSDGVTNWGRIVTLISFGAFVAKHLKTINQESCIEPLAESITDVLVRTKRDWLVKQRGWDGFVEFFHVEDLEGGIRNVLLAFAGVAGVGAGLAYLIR
Mcl-1 Bim block: inhibitors of Bim-Mcl-1 interaction, human. Q07820. Bead-based flow cytometry, Bim peptide-Mcl-1 binding. inhibition, % at 10 µM. 190,000 tested, 0.1% active; in the data active means inhibition above about 40%
Mcl1-Bid inh: disrupts binding of human Mcl-1 to Bid peptide; TR-FRET Mcl-1/Bid-Dy647 peptide binding, 1536-well; inhibition, % at 21.7 µM; AID 1021; Q07820; 220,000 tested, 0.97% active;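 active means compounds that cut the binding signal by more than half at the single screening dose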;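 further: His-tagged Mcl-1 with europium anti-His antibody binding Bid BH3 peptide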
Hits are given with their value; [ ] = remark or other dose. The list is not random: actives were taken first. Their share in the collection is about 3%.

How did CN(Cc1ccccc1)c1nc(N)c([N+](=O)[O-])c(NCc2ccccc2)n1 do in these assays?
14-3-3 Bad PPI: inactive; Arbovirus anti: 36; Mcl1-Noxa inh: inactive; Mcl-1 Bim block: inactive; Mcl1-Bid inh: inactive

What do the screens show for `O=c1ccc2cc3c([nH]c4ccc(Br)cc43)oc-2c1O`?
14-3-3 Bad PPI: inactive; Arbovirus anti: inactive; Mcl1-Noxa inh: 94; Mcl-1 Bim block: inactive; Mcl1-Bid inh: inactive

Results for N#Cc1c(-c2ccccc2)cc(-c2ccco2)c(C#N)c1N ?
14-3-3 Bad PPI: inactive; Arbovirus anti: inactive; Mcl1-Noxa inh: 73.7; Mcl-1 Bim block: inactive; Mcl1-Bid inh: inactive

How did Cc1ccc(Nc2c(-c3ccc(C)o3)nc3cnccn23)cc1 do in these assays?
14-3-3 Bad PPI: inactive; Arbovirus anti: inactive; Mcl1-Noxa inh: 51.1; Mcl-1 Bim block: inactive; Mcl1-Bid inh: inactive

How did CN(C)S(=O)(=O)c1cccc(C(=O)Nc2ccc(S(=O)(=O)N3CCCC3)cc2)c1 do in these assays?
14-3-3 Bad PPI: inactive; Arbovirus anti: inactive; Mcl1-Noxa inh: inactive; Mcl-1 Bim block: inactive; Mcl1-Bid inh: inactive

How did CC1CN(c2snnc2C=C2C(=O)OC(C)(C)OC2=O)CC(C)O1 (centres undefined) do in these assays?
14-3-3 Bad PPI: inactive; Arbovirus anti: inactive; Mcl1-Noxa inh: inactive; Mcl-1 Bim block: inactive; Mcl1-Bid inh: inactive

Results for O=C(Nc1ccccc1-c1nc2ccccc2s1)C1=COCCO1 ?
14-3-3 Bad PPI: inactive; Arbovirus anti: inactive; Mcl1-Noxa inh: inactive; Mcl-1 Bim block: inactive; Mcl1-Bid inh: inactive

How did CCOc1ccccc1NC(=O)N1CCC(NC(=O)c2cccc(C)c2)CC1 do in these assays?
14-3-3 Bad PPI: 80.0[fluorescence artefact?]; Arbovirus anti: inactive; Mcl1-Noxa inh: inactive; Mcl-1 Bim block: inactive; Mcl1-Bid inh: inactive

How did CN(C)c1ccc(-c2nn3c(-c4ccc(Cl)cc4Cl)nnc3s2)cc1 do in these assays?
14-3-3 Bad PPI: inactive; Arbovirus anti: inactive; Mcl1-Noxa inh: 87.1; Mcl-1 Bim block: inactive; Mcl1-Bid inh: 93.3

How did CC(=O)Nc1ccc(N2CCN(c3ccc(C(F)(F)F)cn3)CC2)nc1 do in these assays?
14-3-3 Bad PPI: inactive; Mcl1-Noxa inh: inactive; Mcl1-Bid inh: inactive

How did NC(=O)c1nc(-c2ccco2)nc2c1[nH]c(=O)n2-c1ccc(Cl)c(Cl)c1 do in these assays?
14-3-3 Bad PPI: inactive; Mcl1-Noxa inh: inactive; Mcl1-Bid inh: inactive

What do the screens show for `Cc1ccnc(N(C(=O)Nc2ccccc2)C2=NCC(C)(C)S2)c1`?
14-3-3 Bad PPI: inactive; Mcl1-Noxa inh: inactive; Mcl1-Bid inh: inactive

How did O=C(NC1CCCc2ccccc21)C(Cc1ccccc1)NS(=O)(=O)c1cccs1 (centres undefined) do in these assays?
14-3-3 Bad PPI: inactive; Arbovirus anti: inactive; Mcl1-Noxa inh: inactive; Mcl-1 Bim block: inactive; Mcl1-Bid inh: inactive

How did N#Cc1ccc(CSc2nnc(NC(=O)c3ccc(=O)[nH]c3)s2)cc1 do in these assays?
14-3-3 Bad PPI: inactive; Mcl1-Noxa inh: inactive; Mcl1-Bid inh: inactive

Results for Cc1ccccc1NCC(=O)N=Nc1c(O)[nH]c2ccc([N+](=O)[O-])cc12 ?
14-3-3 Bad PPI: inactive; Mcl1-Noxa inh: 53; Mcl1-Bid inh: inactive

What do the screens show for `Cc1ccc(-n2cccc2/C=C2\C(=N)N3N=C(c4ccco4)SC3=NC2=O)cc1`?
14-3-3 Bad PPI: 74.2; Arbovirus anti: 45.5; Mcl1-Noxa inh: 94.1; Mcl-1 Bim block: inactive; Mcl1-Bid inh: 79.4

What do the screens show for `CCOc1ccc(C(=O)Nc2cccc(-c3nc4ccccc4[nH]3)c2C)cc1[N+](=O)[O-]`?
14-3-3 Bad PPI: inactive; Arbovirus anti: inactive; Mcl1-Noxa inh: inactive; Mcl-1 Bim block: inactive; Mcl1-Bid inh: inactive

Results for CCOC(=O)C1CCCN(Cc2c(Cl)cccc2Cl)C1 (centres undefined) ?
14-3-3 Bad PPI: inactive; Arbovirus anti: inactive; Mcl1-Noxa inh: inactive; Mcl-1 Bim block: inactive; Mcl1-Bid inh: inactive

What do the screens show for `CN(C)c1nc2ccccc2c(N)c1-c1ccccc1`?
14-3-3 Bad PPI: 77; Arbovirus anti: inactive; Mcl1-Noxa inh: inactive; Mcl-1 Bim block: inactive; Mcl1-Bid inh: inactive

What do the screens show for `O=C(/C=C/c1ccccc1)Nc1sc2c(c1C(=O)O)CCC2`?
14-3-3 Bad PPI: inactive; Mcl1-Noxa inh: inactive; Mcl1-Bid inh: inactive

What do the screens show for `O=C1C2CC(O)CN2C(=O)N1c1ccccc1` (centres undefined)?
14-3-3 Bad PPI: inactive; Arbovirus anti: inactive; Mcl1-Noxa inh: inactive; Mcl-1 Bim block: inactive; Mcl1-Bid inh: inactive

Results for COc1ccc(-c2nc(=S)c3c([nH]2)Oc2ccc(C)cc2C3)cc1O ?
14-3-3 Bad PPI: inactive; Arbovirus anti: inactive; Mcl1-Noxa inh: 66.0; Mcl-1 Bim block: inactive; Mcl1-Bid inh: inactive

Results for Cc1ccc(-c2cc(-c3ccc(Cl)cc3)c(C#N)c(N)n2)o1 ?
14-3-3 Bad PPI: inactive; Arbovirus anti: inactive; Mcl1-Noxa inh: 72; Mcl-1 Bim block: inactive; Mcl1-Bid inh: inactive

How did O=C(NCC1CCCO1)c1cc([N+](=O)[O-])ccc1Cl (centres undefined) do in these assays?
14-3-3 Bad PPI: inactive; Arbovirus anti: inactive; Mcl1-Noxa inh: inactive; Mcl-1 Bim block: inactive; Mcl1-Bid inh: 93.6

What do the screens show for `O=C1OC(c2cccs2)=N/C1=C\c1ccc(-c2ccccc2Cl)o1`?
14-3-3 Bad PPI: inactive; Arbovirus anti: inactive; Mcl1-Noxa inh: inactive; Mcl-1 Bim block: inactive; Mcl1-Bid inh: inactive

Results for O=C(NN=C1C2CC3CC1CC(Cl)(C3)C2)c1cccs1 ?
14-3-3 Bad PPI: inactive; Arbovirus anti: inactive; Mcl1-Noxa inh: inactive; Mcl-1 Bim block: inactive; Mcl1-Bid inh: inactive

How did Cc1ccc2cccc(NC3OC(=O)c4ccccc43)c2n1 (centres undefined) do in these assays?
14-3-3 Bad PPI: inactive; Arbovirus anti: inactive; Mcl1-Noxa inh: inactive; Mcl-1 Bim block: inactive; Mcl1-Bid inh: inactive

What do the screens show for `C=C(C)C(=O)Nc1cccc(C2=NOC3(C2)C[C@H](C(N)=O)N(C(=O)CC)C3)c1` (some centres undefined)?
14-3-3 Bad PPI: inactive; Mcl1-Noxa inh: 69; Mcl1-Bid inh: inactive

How did C=C(C)C(=O)Nc1cccc(C2=NOC3(C2)C[C@@H](C(N)=O)N(C(=O)/C(C)=C/C)C3)c1 (some centres undefined) do in these assays?
14-3-3 Bad PPI: inactive; Mcl1-Noxa inh: 73; Mcl1-Bid inh: inactive
